This note sets out measurements from PubChem BioAssay (EPA / NIEHS).

By AC50 is commonly meant the midpoint of the concentration-response curve, whichever way the signal moves.

Several values for one entry are separate records, joined by “and”; a condition that tells them apart may be missing. Equal entries are not always repeated. Activity calls are given as the source filed them. How the source made its calls: active means hit-call score of the fitted dose curve at least 0.9, where 1 is the maximum; inactive means score below 0.9.

Read-out in one experiment: Basic fibroblast growth factor (bFGF), FGF2 (gene 2247)
The experiment is described as follows: BSK_MyoF_bFGF: BioMAP Diversity Plus: MyoF Assay for Basic fibroblast growth factor (bFGF) Biomarker Activity (AID 2284246). To be noted: primary human lung fibroblasts. A digest of the protocol: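 Human lung fibroblast cultures were dosed and measured 24 h later in 96-well format. bFGF biomarker levels quantified by ELISA, with activity fitted in the positive direction against DMSO.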
With `CC1CCC(C(C)CS)CC1S` (centres undefined), the AC50 was 7.89 µM (active).

As to `O=C(O)C[C@H](O)C[C@H](O)/C=C/c1c(C2CC2)nc2ccccc2c1-c1ccc(F)cc1`, the outcome was inactive.

Regarding `O=C(O)c1cn(-c2ccc(F)cc2)c2cc(N3CCNCC3)c(F)cc2c1=O`, the result was inactive.

For `CC(C)Oc1ccccc1O`, the result was inactive.

As to `CC1COc2ccccc2N1C(=O)C(Cl)Cl` (centres undefined), the result was inactive.

Regarding `Nc1cc([N+](=O)[O-])ccc1Cl`, the outcome was inactive.

Take `CCCCCCCCCC=O`: the outcome was inactive.

On to `O=C(O)c1cn(C2CC2)c2cc(N3CCNCC3)c(F)cc2c1=O`, for which the result was inactive.

Regarding `CCCCC(CC)COC(=O)/C=C\C(=O)OCC(CC)CCCC` (centres undefined), the outcome was inactive.

For the compound `CCCCCCCCC=O`, the result was inactive.

For the compound `CN(CCOc1ccc(CC2SC(=O)NC2=O)cc1)c1ccccn1` (centres undefined), the outcome was inactive.

As for `CC(C)c1ccc(C(C)C)cc1`, the result was inactive.

`CC(=O)/C=C/C1=C(C)CCCC1(C)C`: the outcome was inactive.

Read-out in a further experiment: Collagen IV, COL4A1 (gene 1282)
The experiment is described as follows: BSK_MyoF_CollagenIV: BioMAP Diversity Plus: MyoF Assay for Collagen IV Biomarker Activity (AID 2284247). To be noted: primary human lung fibroblasts. A digest of the protocol:
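Primary human lung fibroblasts (MyoF system) dosed 24 h; Collagen IV measured by ELISA. Activity fitted in positive direction against DMSO; cytotoxicity tracked by SRB total-protein staining in parallel cultures.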
Take `CC1CCC(C(C)CS)CC1S` (centres undefined): the AC50 was 11.8 µM (active).

Consider `O=C(O)C[C@H](O)C[C@H](O)/C=C/c1c(C2CC2)nc2ccccc2c1-c1ccc(F)cc1`, for which the result was inactive.

Turning to `O=C(O)c1cn(-c2ccc(F)cc2)c2cc(N3CCNCC3)c(F)cc2c1=O`, the result was inactive.

As to `CC(C)Oc1ccccc1O`, the outcome was inactive.

Turning to `CC1COc2ccccc2N1C(=O)C(Cl)Cl` (centres undefined), the AC50 was 2.33 µM (active).

Turning to `Nc1cc([N+](=O)[O-])ccc1Cl`, the result was inactive.

Consider `CCCCCCCCCC=O`, for which the AC50 was 7.8 µM (active).

As to `O=C(O)c1cn(C2CC2)c2cc(N3CCNCC3)c(F)cc2c1=O`, the result was inactive.

As for `CCCCC(CC)COC(=O)/C=C\C(=O)OCC(CC)CCCC` (centres undefined), the result was inactive.

Consider `CCCCCCCCC=O`, for which the result was inactive.

As for `CN(CCOc1ccc(CC2SC(=O)NC2=O)cc1)c1ccccn1` (centres undefined), the AC50 was 0.111 µM (active).

For `CC(C)c1ccc(C(C)C)cc1`, the outcome was inactive.

`CC(=O)/C=C/C1=C(C)CCCC1(C)C`: the outcome was inactive.

Read-out in a further experiment: Monokine induced gamma interferon (MIG), CXCL9 (gene 4283)
In words: BSK_KF3CT_MIG: BioMAP Diversity Plus: KF3CT Assay for Monokine induced gamma interferon (MIG) Biomarker Activity (AID 2284248). To be noted: primary human keratinocytes with fibroblasts. In short, it runs like this:
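KF3CT system: keratinocyte/fibroblast co-culture, 24 h post-dose, MIG by ELISA; activity vs DMSO, positive fitting direction.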
For the compound `CC[Si](OC(C)=O)(OC(C)=O)OC(C)=O`, the result was inactive.

As for `C[C@H]1C[C@@H]2[C@H]([C@@H](O)C[C@@]3(C)[C@H]2CC[C@]3(O)C(=O)CO)[C@@]2(C)C=CC(=O)C=C12`, the outcome was inactive.

On to `NCCNCCN`, for which the outcome was inactive.

In the case of `CC(=O)OCCC(C)CC(C)(C)C` (centres undefined), the outcome was inactive.

`OC[C@H]1O[C@H](O[C@]2(CCl)O[C@H](CCl)[C@@H](O)[C@@H]2O)[C@H](O)[C@@H](O)[C@H]1Cl`: the outcome was inactive.

For `CC(=O)[C@H]1CC[C@H]2[C@@H]3CC=C4C[C@@H](O)CC[C@]4(C)[C@H]3CC[C@]12C`, the result was inactive.

`Nc1cc([N+](=O)[O-])ccc1O`: the outcome was inactive.

As for `CCC(=O)OCc1ccccc1`, the result was inactive.

Regarding `OC1OC[C@@H](O)[C@H](O)[C@H]1O` (some centres undefined), the result was inactive.

For the compound `COc1cc(C=O)ccc1OC(=O)C(C)C`, the outcome was inactive.

For the compound `Cc1cc(C2(c3cc(C)c(O)cc3C)OS(=O)(=O)c3ccccc32)c(C)cc1O`, the result was inactive.

As for `C=CCOC(=O)CCC1CCCCC1`, the result was inactive.

Read-out in another experiment: Collagen I, COL1A1 (gene 1277)
The experiment is described as follows: BSK_hDFCGF_CollagenI: BioMAP Diversity Plus: hDFCGF Assay for Collagen I Biomarker Activity (AID 2284250). To be noted: primary human foreskin fibroblasts. In short, it runs like this: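 Primary human foreskin fibroblasts exposed to chemical for 24 h; Collagen I levels measured by ELISA. Cytotoxicity checked by SRB total-protein staining in parallel cultures.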
Take `CC[Si](OC(C)=O)(OC(C)=O)OC(C)=O`: the result was inactive.

Take `C[C@H]1C[C@@H]2[C@H]([C@@H](O)C[C@@]3(C)[C@H]2CC[C@]3(O)C(=O)CO)[C@@]2(C)C=CC(=O)C=C12`: the outcome was inactive.

With `NCCNCCN`, the result was inactive.

In the case of `CC(=O)OCCC(C)CC(C)(C)C` (centres undefined), the result was inactive.

`OC[C@H]1O[C@H](O[C@]2(CCl)O[C@H](CCl)[C@@H](O)[C@@H]2O)[C@H](O)[C@@H](O)[C@H]1Cl`: the outcome was inactive.

With `CC(=O)[C@H]1CC[C@H]2[C@@H]3CC=C4C[C@@H](O)CC[C@]4(C)[C@H]3CC[C@]12C`, the AC50 was 5.65 µM (active) and 9.87 µM (active).

In the case of `Nc1cc([N+](=O)[O-])ccc1O`, the outcome was inactive.

`CCC(=O)OCc1ccccc1`: the outcome was inactive.

As for `OC1OC[C@@H](O)[C@H](O)[C@H]1O` (some centres undefined), the outcome was inactive.

Take `COc1cc(C=O)ccc1OC(=O)C(C)C`: the outcome was inactive.

Regarding `Cc1cc(C2(c3cc(C)c(O)cc3C)OS(=O)(=O)c3ccccc32)c(C)cc1O`, the result was inactive.

Regarding `C=CCOC(=O)CCC1CCCCC1`, the result was inactive.

Read-out in a further experiment: Interferon-inducible T-cell alpha chemoattractant (ITAC), CXCL11 (gene 6373)
The experiment is described as follows: BSK_hDFCGF_ITAC: BioMAP Diversity Plus: hDFCGF Assay for Interferon-inducible T-cell alpha chemoattractant (ITAC) Biomarker Activity (AID 2284251). To be noted: primary human foreskin fibroblasts. In short, it runs like this: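 Fibroblasts (human foreskin, primary) are treated with chemical, cultured 24 h, then assayed for I-TAC by ELISA. Overt toxicity is checked in parallel cultures by sulforhodamine B staining of total protein at the same time point.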
For the compound `CC[Si](OC(C)=O)(OC(C)=O)OC(C)=O`, the outcome was inactive.

For `C[C@H]1C[C@@H]2[C@H]([C@@H](O)C[C@@]3(C)[C@H]2CC[C@]3(O)C(=O)CO)[C@@]2(C)C=CC(=O)C=C12`, the result was inactive.

Turning to `NCCNCCN`, the result was inactive.

On to `CC(=O)OCCC(C)CC(C)(C)C` (centres undefined), for which the result was inactive.

As to `OC[C@H]1O[C@H](O[C@]2(CCl)O[C@H](CCl)[C@@H](O)[C@@H]2O)[C@H](O)[C@@H](O)[C@H]1Cl`, the outcome was inactive.

For `CC(=O)[C@H]1CC[C@H]2[C@@H]3CC=C4C[C@@H](O)CC[C@]4(C)[C@H]3CC[C@]12C`, the result was inactive.

In the case of `Nc1cc([N+](=O)[O-])ccc1O`, the result was inactive.

In the case of `CCC(=O)OCc1ccccc1`, the result was inactive.

In the case of `OC1OC[C@@H](O)[C@H](O)[C@H]1O` (some centres undefined), the outcome was inactive.

For `COc1cc(C=O)ccc1OC(=O)C(C)C`, the outcome was inactive.

Regarding `Cc1cc(C2(c3cc(C)c(O)cc3C)OS(=O)(=O)c3ccccc32)c(C)cc1O`, the result was inactive.

As to `C=CCOC(=O)CCC1CCCCC1`, the outcome was inactive.

Read-out in the next experiment: Interleukin-8 (IL8), CXCL8 (gene 3576)
In words: BSK_KF3CT_IL8: BioMAP Diversity Plus: KF3CT Assay for Interleukin-8 (IL8) Biomarker Activity (AID 2284254). To be noted: primary human keratinocytes with fibroblasts. In short, it runs like this:
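Chemicals were added to co-cultured human keratinocytes and foreskin fibroblasts, incubated 24 h, then IL-8 was quantified by ELISA. Cytotoxicity was tracked by sulforhodamine B total-protein staining in parallel cultures.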
As for `CC[Si](OC(C)=O)(OC(C)=O)OC(C)=O`, the outcome was inactive.

`C[C@H]1C[C@@H]2[C@H]([C@@H](O)C[C@@]3(C)[C@H]2CC[C@]3(O)C(=O)CO)[C@@]2(C)C=CC(=O)C=C12`: the result was inactive.

`NCCNCCN`: the outcome was inactive.

As to `CC(=O)OCCC(C)CC(C)(C)C` (centres undefined), the outcome was inactive.

Consider `OC[C@H]1O[C@H](O[C@]2(CCl)O[C@H](CCl)[C@@H](O)[C@@H]2O)[C@H](O)[C@@H](O)[C@H]1Cl`, for which the outcome was inactive.

In the case of `CC(=O)[C@H]1CC[C@H]2[C@@H]3CC=C4C[C@@H](O)CC[C@]4(C)[C@H]3CC[C@]12C`, the result was inactive.

On to `Nc1cc([N+](=O)[O-])ccc1O`, for which the result was inactive.

`CCC(=O)OCc1ccccc1`: the result was inactive.

As to `OC1OC[C@@H](O)[C@H](O)[C@H]1O` (some centres undefined), the result was inactive.

For the compound `COc1cc(C=O)ccc1OC(=O)C(C)C`, the result was inactive.

Consider `Cc1cc(C2(c3cc(C)c(O)cc3C)OS(=O)(=O)c3ccccc32)c(C)cc1O`, for which the outcome was inactive.

As to `C=CCOC(=O)CCC1CCCCC1`, the outcome was inactive.
